Measured values: PubChem BioAssay (NCI)
This is part of a sample that, as a whole, favours compounds with a hit. Of some 79,000 tested, about 15% had one in any assay. Calls of active or inactive are those of the source. No stated cut-off is given here; in the data, active means growth inhibition above about 70%; inactive means the rest.

Experiment: NCI Yeast Anticancer Drug Screen. Data for the mgt1 strain (AID 153)
Details: S. cerevisiae mgt1 mutant growth inhibition, active compounds read high
Experimental: Growth inhibition of yeast strains with defined genetic alterations is measured as a screen for potential anti-cancer activity. Selected strains with alterations in DNA damage repair or cell cycle control were exposed to compounds and growth inhibition was measured relative to vehicle treated controls. The strain used in this assay is mgt1

Measured: growth inhibition

CCN(CC)CC[n+]1ccc2c(C)c3[nH]c4ccc(O)cc4c3c(C)c2c1
inactive: at 1.2 µM 0% | at 3.7 µM -1% | at 11.0 µM 0% | at 33.0 µM 3% | at 100.0 µM 8%

CCC(=O)Oc1c(Cl)cc(Cl)c2ccccc12
inactive: at 1.2 µM -8% | at 3.7 µM -10% | at 11.0 µM -2% | at 33.0 µM 3% | at 100.0 µM 28%

COc1ccc(NC(=S)N/N=C(\c2ccccc2)c2ccccn2)cc1
inactive: at 1.2 µM -1% | at 3.7 µM -6% | at 11.0 µM 8% | at 33.0 µM 52%
active: at 100.0 µM 95%

NC(=NCc1ccccc1)N/N=C\c1ccnc2ccccc12
active: at 100.0 µM 76%
inactive: at 1.2 µM -4% | at 3.7 µM -3% | at 11.0 µM 0% | at 33.0 µM 3%

c1ccc2c(c1)C(=NCCCN1CCCCCC1)c1cccn1-2
inactive: at 1.2 µM -4% | at 3.7 µM -1% | at 11.0 µM -1% | at 33.0 µM 3%
active: at 100.0 µM 97%

CC1CCN(CCC(=O)c2ccc(Cl)cc2)CC1
inactive: at 1.2 µM -1% | at 3.7 µM 4% | at 11.0 µM 20% | at 33.0 µM 35% | at 100.0 µM 52%

O=C(OCC=C1CCCC1)c1cc([N+](=O)[O-])cc([N+](=O)[O-])c1
inactive: at 1.2 µM -1% | at 3.7 µM -1% | at 11.0 µM 16%
active: at 33.0 µM 95% | at 100.0 µM 98%

O=C1C=CC(=C(c2ccccc2)c2ccccc2)c2ccccc21
inactive: at 1.2 µM 0% | at 3.7 µM 0% | at 11.0 µM -1% | at 33.0 µM -1% | at 100.0 µM 2%
